Screening data from PubChem BioAssay.
proKLK7 act = activators of human kallikrein-7 zymogen; P49862; purified proKLK7, EDANS-DABCYL substrate fluorescence; 100% is mature enzyme control, 0% vehicle; activation, % at 7 µM; 370,000 compounds, 0.9% hits; AID 652039;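 active means activation above the mean of all tested compounds plus 3 SD, computed per campaign excluding outliers beyond control limits, cut at about 13% in these data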
PLCb3 inh = PLC-beta3 (human) inhibition, primary screen | Q01970 | 370,000 compounds, 0.18% hits | Purified PLC-beta3, fluorogenic substrate, fluorescence | inhibition, % at 12.2 µM; in the data active means inhibition above about 11%;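 further: 0% = median of compound wells on plate and 100% = full blocker control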
ADAM10 inh = ADAM10 inhibition, QFRET primary screen; O14672; recombinant ADAM10, EDANS/DABCYL FRET peptide cleavage, 3 h; inhibition, % at 7 µM; 370,000 compounds, 0.62% hits; AID 720582;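 active means inhibition above a per-campaign cutoff equal to the mean of compounds falling between control-based bounds plus 3 SD, cut at about 20% in these data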;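 further: 0% = DMSO wells while the 100% control is not disclosed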
Target sequence (O14672 214-748 limits assumed): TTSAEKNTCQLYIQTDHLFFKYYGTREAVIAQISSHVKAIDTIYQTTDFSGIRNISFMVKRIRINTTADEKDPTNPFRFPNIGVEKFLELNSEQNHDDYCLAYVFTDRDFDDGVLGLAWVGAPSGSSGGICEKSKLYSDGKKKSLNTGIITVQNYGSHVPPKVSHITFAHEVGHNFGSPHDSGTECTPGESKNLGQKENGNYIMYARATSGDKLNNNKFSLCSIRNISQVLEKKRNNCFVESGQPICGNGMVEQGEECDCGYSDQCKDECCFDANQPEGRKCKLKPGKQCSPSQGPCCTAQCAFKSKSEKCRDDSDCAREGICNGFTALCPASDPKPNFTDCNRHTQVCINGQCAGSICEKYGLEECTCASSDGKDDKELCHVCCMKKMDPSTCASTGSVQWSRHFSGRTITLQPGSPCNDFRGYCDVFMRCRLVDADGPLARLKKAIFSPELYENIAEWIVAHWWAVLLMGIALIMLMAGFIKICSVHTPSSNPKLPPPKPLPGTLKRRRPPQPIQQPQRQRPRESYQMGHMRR
ADAM17 inh = inhibitors of human ADAM17; P78536; recombinant ADAM17, EDANS/DABCYL FRET peptide cleavage; inhibition, % at 6.95 µM; 370,000 compounds, 0.83% hits; AID 720648;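 active means inhibition above the mean of compounds lying between control limits plus 3 SD, set per campaign, cut at about 8.5% in these data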;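 further: 0% = DMSO-only wells as the low control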
PLCg1 inh = PLC-gamma1 (human) inhibition, primary screen | P19174 | purified PLC-gamma1, fluorogenic substrate, fluorescence | inhibition, % at 12.2 µM | 370,000 compounds, 0.84% hits
PLCg1 ctr = counter-screen for PLC-beta3 inhibitors: inhibitors of human PLC-gamma1; shares compounds with PLCg1 inh; purified PLC-gamma1, fluorogenic substrate, fluorescence; inhibition, % at 12.3 µM; 3,300 compounds, 3.1% hits; AID 743258
PLCb3 confirm = confirmation of human PLC-beta3 inhibitors | shares compounds with PLCg1 inh | purified PLC-beta3, fluorogenic substrate fluorescence | inhibition, % at 12.3 µM | 3,300 compounds, 1% hits | AID 743261; in the data active means inhibition above about 11%
Starred values were filed as active, the others as inactive; · = not tested or not shown. This is a sample that favours compounds with a hit; in the whole collection about 2.9% have one here. Unless noted, no stated cut-off is given here; in the data, active means inhibition above about 9.5%; inactive means the rest.

SMILES	proKLK7 act	PLCb3 inh	ADAM10 inh	ADAM17 inh	PLCg1 inh	PLCg1 ctr	PLCb3 confirm
CCNC(=O)COC(=O)C1CCN(S(=O)(=O)c2ccc3c(c2)OCCO3)CC1	0.2	-4.0	11.5	0.6	10.2*	-4.4	-1.0
Cc1ccc(-c2nnc(N(C)C(=O)c3cccnc3)s2)cn1	2.9	4.0	-3.1	-2.4	5.7	·	·
COc1ccc(NC(=O)c2cccc3ccccc23)cc1	-0.5	-4.2	11.5	2.0	9.9*	-7.6	-3.9
CCOC(=O)N1CCN(C(=O)c2ccc(N(Cc3ccc(Cl)cc3)S(C)(=O)=O)cc2)CC1	0.2	-2.7	-3.5	1.6	1.1	·	·
Cc1nc(-c2ccc(F)cc2)c(CC(=O)N(C)CC(=O)Nc2ccccc2Cl)s1	-0.1	0.5	-0.8	-2.1	-2.0	·	·
Cc1cc2oc(C(=O)Nc3nonc3C)c(C)c2cc1C	-0.1	-10.9	1.1	-10.4	9.6*	-13.2	-13.0
COC(=O)[C@]12C[C@H](CC(=O)NCC34CC5CC(CC(C5)C3)C4)C(=O)N(Cc3ccc4c(c3)OCO4)C1=C[C@H](COCc1ccccc1)O[C@@H]2C	0.4	3.6	2.2	-0.9	-0.2	·	·
CNC(=S)N1N=C(c2ccc(Br)cc2)CC1c1ccc(N(C)C)cc1 (stereo not drawn)	-3.7	-0.2	16.9	4.2	-6.1	·	·
Cc1nc(NCc2ccc3c(c2)OCO3)c2oc3ccccc3c2n1	0.9	-2.6	6.8	-2.7	-3.0	·	·
Cc1cc(C(=O)NCc2ccc3c(c2)OCO3)c(C)o1	0.2	-5.5	-1.8	-2.5	0.4	·	·
CC(CCc1ccccc1)NC(=O)c1cccs1 (stereo not drawn)	-0.6	11.9*	11.6	0.3	4.3	-2.1	1.1
CCOc1ccc2nc(SCC(=O)Nc3ncccn3)[nH]c2c1	-0.2	5.3	3.3	7.0	10.9*	-4.7	-2.1
Cc1cnn(Cc2ccccc2)c1N	-0.3	7.5	-0.3	4.6	10.5*	-8.7	-4.3
COc1ccc(N(C(=O)C2COc3ccccc3O2)C(C(=O)NC2CCCCC2)c2ccccc2)cc1OC (stereo not drawn)	0.7	-1.6	-3.9	-2.0	-4.0	·	·
O=C(OCc1ccccc1)N1CCCCC1c1c(Cl)cccc1Br (stereo not drawn)	-0.1	-2.4	8.8	1.7	-0.1	·	·
CC(C)(C)C(=O)Cn1c[n+](N)cn1	-0.1	3.1	3.5	0.5	10.2*	-4.7	-0.9
CCc1c(-c2cccc(Br)c2)ncn1CCc1ccccc1OC	0.7	0.8	8.8	2.8	0.1	·	·
COc1ccc(NC(=O)CNC(=O)c2ccc([N+](=O)[O-])cc2)cc1	0.1	-4.5	-0.8	-0.7	-0.1	·	·
COc1ccc(-n2nc(C(=O)Nc3ccc4c(c3)OCO4)c3c4ccccc4n(C)c3c2=O)cc1	-0.3	5.8	7.9	7.6	11.9*	-51.2	-9.4
COc1cccc(C(=O)Nc2cccc3ccccc23)c1	0.7	3.5	6.9	2.7	15.5*	3.4	1.6
CC(/C=C/C(=O)c1ccc(C)cc1)=C\c1ccccc1	-0.8	8.0	9.7	5.4	10.4*	-2.4	-2.5
COC(=O)[C@]12C[C@H](CC(=O)NCc3cccs3)C(=O)N(Cc3cccc4ccccc34)C1=C[C@H](COCc1ccccc1)O[C@@H]2C	0.2	-2.5	10.7	5.3	3.9	·	·
COC(=O)[C@]12CCCCC=C1N(Cc1ccc(OC)cc1)C(=O)[C@@H]2CC(=O)NCc1ccccc1	-0.3	2.5	0.2	-2.7	2.6	·	·
Cc1cc(Oc2ccc([N+](=O)[O-])cc2)nc(N2CCOCC2)n1	-0.2	7.2	-3.5	0.1	11.9*	-1.0	-6.8
COc1cc(OC)c(OC)cc1/C=N/n1c(COc2ccccc2)n[nH]c1=S	2.0	-11.8	-14.2	-11.9	-6.2	·	·
O=C(/C=C/c1cccc([N+](=O)[O-])c1)N1CC[C@@]2(O)CCCC[C@H]2C1	-0.6	1.9	7.8	3.0	10.5*	0.5	-2.3
CCOC(=O)C1=C(CC)Nc2ccccc2N=C1NC(=O)Cn1cnc2ccccc2c1=O	0.3	8.3	1.4	2.0	9.5*	-7.1	-2.6
O=C(Cn1cc(COc2ccc(Cl)c(Cl)c2)nn1)NS(=O)(=O)c1ccccc1OC(F)(F)F	0.7	-4.1	-10.3	-5.2	0.1	·	·
CCOC(=O)N1CCN(C(=O)CN(c2ccc(OC)cc2)S(C)(=O)=O)CC1	-1.0	11.2*	0.8	1.1	6.2	0.0	0.1
